# PubChem BioAssay AID2284348 (EPA ToxCast)
# Results filed as inconclusive are left out. The source made the active and inactive calls. How the source made its calls: active means hit-call score of the fitted dose curve at least 0.9, where 1 is the maximum; inconclusive means response in the unintended direction; inactive means score below 0.9.
# System: Japanese medaka Peroxisome Proliferator-activated Receptor alpha (PPARa), gene 100304458
# Test: ATG_jmPPARa_EcoTox2: Attagene TRANS-FACTORIAL EcoTox-2 HepG2 Assay for Japanese medaka Peroxisome Proliferator-activated Receptor alpha (PPARa)
# Experimental: ATG_EcoTox2 is a cell-based, multiplexed assay created by modifying the existing Attagene TRANS-FACTORIAL system to include a panel of nuclear receptors from some or all the following species: human (Homo sapiens), african clawed frog (Xenopus laevis), rainbow trout (Oncorhynchus mykiss), japanese medaka (Oryzias latipes), and zebrafish (Danio rerio). The ECOTOX2-FACTORIAL format uses HepG2, a human liver cell line, with measurements taken at 24 hours after chemical dosing in a 24-well plate. ATG_jmPPARa_EcoTox2 is one of 29 assay components calculated in the ATG_EcoTox2 assay. It is designed to make measurements of mRNA induction, a form of inducible reporter, as detected with fluorescence intensity signals by Reverse transcription polymerase chain reaction (RT-PCR) and Capillary electrophoresis technology.The assay endpoint ATG_jmPPARa_EcoTox2 was analyzed in the positive analysis fitting direction relative to DMSO as the negative control and baseline of activity. Using a type of inducible reporter, measures of mRNA for gain-of-signal activity can be used to understand the reporter gene at the transcription factor-level as they relate to the gene PPARa. Furthermore, this assay endpoint can be referred to as a […], because this assay has produced multiple assay endpoints where this one serves a reporter gene function. To generalize the intended target to other relatable targets, this assay endpoint is annotated to the nuclear receptor intended target family, where the subfamily is non-steroidal.
# Human liver HepG2 cells are transiently transfected with multiple reporter transcription units (MRTUs) in 6-well plates using FuGene 6 reagent (Roche; 3 ml FuGene/1 mg DNA). The MRTU constructs are regulated by a cis-regulating element (promoter). Each RTU expresses a GAL4-UAS that regulates the transcription of a nearby target reporter gene sequence. A major difference between the CIS and TRANS system is that in CIS activities of endogenous TFs are measured, whereas the TRANS assay evaluates changes in activities of exogenous, chimeric NR-Gal4 proteins. […] At the end of 24 hour incubation, total RNA was isolated using TriZol reagent (Invitrogen). The isolated RNA is then reverse-transcribed using oligo(dT) primer and Mo-MLV reverse transcriptase (Invitrogen) with DNAse I (Ambion) treatment for 30 min. The one-tenth of the produced cDNA was amplified by PCR using Taq DNA polymerase (Invitrogen) and two reporter sequence-specific primers. […] The fragments were purified using Qiaquick PCR columns (Qiagen), analyzed on an ABI 3130xL genetic analyzer (Applied Biosystems) with peak positions identified by using a set of X-rhodamine (ROX)-labeled MapMarker1000 molecular weight standards (BioVentures). […]
Structure (SMILES),AC50,outcome
[Cl][Sn]([c]1ccccc1)([c]1ccccc1)[c]1ccccc1,0.473 µM (active),–
CCCCOCN(C(=O)CCl)c1c(CC)cccc1CC,50 µM (active),–
O=C(O)C(F)(F)C(F)(F)C(F)(F)C(F)(F)C(F)(F)C(F)(F)C(F)(F)F,75 µM (active),–
O=S(=O)(O)C(F)(F)C(F)(F)C(F)(F)C(F)(F)C(F)(F)C(F)(F)F,–,inactive
